Screens as filed in PubChem.
Shown are actives, neighbours in structure and some others; about 3.6% of the full set was active somewhere.
MazEF act: activators of E. coli MazEF toxin-antitoxin RNase. P0AE70. FAM/BHQ RNA-DNA oligo cleavage fluorescence, 5 h. activation, % at 20 µM. 350,000 compounds, 0.32% hits. AID 504720; in the data active = activation above about 50%
Target sequence (P0AE70 whole entry, looked up): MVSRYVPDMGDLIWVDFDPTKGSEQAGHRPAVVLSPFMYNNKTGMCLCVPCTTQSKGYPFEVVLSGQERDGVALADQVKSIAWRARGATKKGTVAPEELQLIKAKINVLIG
BoNT A protease: inhibitors of Botulinum neurotoxin A light chain protease. inhibition, % at 10 µM. 360,000 compounds, 0.17% hits. multiplex microsphere protease substrate cleavage, flow cytometry. AID 588499; also: plate controls were buffer without enzyme for full effect and enzyme alone for no effect
Bead autofluor: compound fluorescence in toxin protease inhibitor counterscreen. 360,000 compounds, 3.1% hits. fluorescence intensity (no concentration beside the values). AID 624483. compound autofluorescence counterscreen, microsphere flow cytometry; active compounds read high; in the data active = fluorescence intensity above about 16000; inconclusive = no clear call, values can overlap the other calls
Anthrax LF prot: anthrax lethal factor protease inhibition | P15917 | multiplex microsphere protease cleavage assay, LF | inhibition, % at 10 µM | 360,000 compounds, 0.12% hits | AID 588501; also: plate controls were buffer without enzyme for full effect and enzyme alone for no effect
BoNT F protease: blocks Botulinum neurotoxin F light chain protease; 360,000 compounds, 0.22% hits; Multiplex microsphere protease cleavage assay, flow cytometry; AID 588497; inhibition, % at 10 µM; in the data active = inhibition above about 35%, passing the limit was not always enough; inconclusive = no clear call, values can overlap the other calls; also: plate controls were buffer without enzyme for full effect and enzyme alone for no effect
Active calls of the source: *; ? = inconclusive; · = no result shown. Rule as the data show it, unless noted: active = inhibition above about 30%; inconclusive = no clear call, values can overlap the other calls; inactive = below that.

SMILES	MazEF act	BoNT A protease	Bead autofluor	Anthrax LF prot	BoNT F protease
Cc1cnc(=O)[nH]c1SCc1cccc([N+](=O)[O-])c1	2	0	5654	5	3
Cc1cc(C)n2c(SCc3ccc(C#N)cc3)nnc2n1	6	1	22207*	-2	3
Cn1nnc2sc3c(c2c1=O)CCCC3	-2	-2	23005*	-1	-5
Cc1nc(N2CCN(c3ccccc3)CC2)nc2c1C(=O)CCC2	-3	1	22851*	-3	0
O=S(=O)(Cc1ccccc1)N1CCCC(c2nc(-c3ccc(F)cc3)no2)C1 (stereo not given)	-11	1	21682*	-4	3
Cc1ccc(N2CC(C(=O)NCc3ccc4c(c3)OCO4)CC2=O)cc1C (stereo not given)	-13	?	22630*	-3	-2
COc1cc(C(=O)N2CCC(NC(=O)C(Cc3ccccc3C)NC(C)=O)CC2)cc(OC)c1OC (stereo not given)	-4	?	21354*	1	-2
COc1ccc(C)cc1-n1nnnc1SCC(=O)N1CCC(C(=O)Nc2nccs2)CC1	-7	?	23303*	-1	-2
Cc1noc(NS(=O)(=O)c2ccc(NC(=O)c3cc(F)c(F)c(F)c3F)cc2)c1C	5	1	?	1	-4
CCOC(=O)c1ccc(NC(=O)Nc2ccc3c(c2)OCCO3)cc1	1	0	9020	-9	1
Nc1ccc(N2CCN(C(=O)c3ccco3)CC2)cc1	10	5	20148*	-4	-12
O=C1C(Cc2ccc(O)cc2)NC(=S)N1c1ccccc1 (stereo not given)	-20	-3	23822*	-1	-2
O=S1(=O)CCN(C2CCCC2)CC1	6	-1	4076	-6	-5
COc1cccc(-n2c(SCC#N)nnc2-c2cnccn2)c1	11	3	15146	-8	4
COc1ccc(C2=CC(c3ccc(F)cc3)n3nnnc3N2)cc1 (stereo not given)	-4	1	5973	4	-2
COC(=O)c1ccc(Oc2nc(Nc3ccc(C)c(C)c3)nc(N(C)C)n2)cc1	0	-3	24525*	-4	-7
Cc1cc(NCc2ccccc2)nc(-c2ccccc2O)n1	-4	?	20264*	0	-2
CCn1c(SCc2nc(CC(=O)Nc3ccccc3OC)no2)nnc1-c1cccs1	-2	-1	22928*	-6	-2
COc1ccccc1NC(=O)CN1CCN(C2c3ccccc3-c3ccccc32)CC1	-1	0	2197	-3	4
CCOc1ccc(N2C(=O)c3cccnc3C2Nc2ccc(Cl)cc2)cc1 (stereo not given)	-1	2	21889*	0	1
CCCCn1cnc2c1c(=O)n(C)c(=O)n2C	-1	-3	23846*	-3	-7
CC(=O)Nc1ccc(-c2nnc(SCC(=O)c3ccc4c(c3)Cc3ccccc3-4)n2C)cc1	-6	1	9297	-3	1
CN(C)c1ccc(-c2sc(Nc3ccccc3)n[n+]2-c2ccc(F)cc2)cc1	-8	8	10058	26	10
O=C(Nc1ccccc1C(=O)NCCCn1ccnc1)c1ccccc1	0	-1	20501*	-1	-2
CCOC(=O)Cc1[nH]nc2c1C(c1cc(OC)ccc1OC)C(C#N)=C(N)O2 (stereo not given)	5	-4	21991*	0	-5
SMILES	MazEF act	BoNT A protease	Bead autofluor	Anthrax LF prot	BoNT F protease
Cc1cc(C(=O)NC2CCCN(Cc3ccc(Cl)cc3)C2)c(C)o1 (stereo not given)	3	-3	7836	0	-5
Cc1cc(C)cc(NC(=O)C(NCCN2CCOCC2)c2ccccc2)c1 (stereo not given)	-3	0	4410	4	-3
CCOC1=C2[C@@H](CN(S(=O)(=O)c3ccc(C)cc3)[C@H]2c2cccc3ccccc23)[C@H]2C(=O)N(c3ccccc3)C(=O)[C@H]2C1	·	-1	6669	-8	-8
Cc1ccc(C2CC2c2n[nH]c(=S)n2-c2ccc(C)cc2)cc1 (stereo not given)	2	?	24709*	-3	-2
CCCC(=O)Nc1ccc(C#Cc2ccccc2)cc1	-4	4	18787*	-8	5
CCN(CCCNC(=O)COc1cc(=O)n(C)c2ccccc12)c1ccccc1	-6	2	8949	5	1
C[C@H]1CN=C(Nc2ccccc2)N1CC1CCCCCC1	5	-1	4754	-6	-19
CN(Cc1ccco1)C(=O)c1ccc(CNS(=O)(=O)c2ccc3c(c2)C(C)(C)C(=O)N3C)cc1	22	-1	4313	-1	-3
CC1CCN(C(=O)CSc2nc(N)cc(N)n2)CC1	-2	-3	23394*	-2	-5
O=C(Nc1ccccc1N1CCCC1)c1ccccc1F	16	1	3527	-2	10
CN1CCN(C2CCCCCC2)CC1	2	-1	23426*	0	0
CC(C)COP(=O)(c1ccc(N(C)C)cc1)C(O)c1ccccn1 (stereo not given)	8	1	10074	1	5
COc1ccc(-c2ccc(/C=C3/C(=N)N4C(C)=CSC4=NC3=O)o2)c([N+](=O)[O-])c1	68*	2	2731	-1	-4
Cc1ccc(S(=O)(=O)/N=C(\N)Nc2nc(C)c3cc(C)ccc3n2)cc1	-8	-2	21184*	0	-1
CC1CCN(C2CCN(S(=O)(=O)c3ccc(F)cc3)CC2)CC1	9	3	9245	-3	8
O=C(CSc1ncn[nH]1)N1CCCCC1	0	1	4675	-4	8
COc1ccc2c(CN3CCN(Cc4ccccc4)CC3)cc(=O)oc2c1	1	0	2797	-9	-4
COc1ccc(N/C=C2\CCc3ccccc3C2=O)cc1	-26	0	4427	-3	-3
CC(NC(=O)c1cccs1)C1CCCO1 (stereo not given)	4	-3	4271	-2	-15
O=C(COC(=O)c1cc(=O)[nH]c(=O)[nH]1)Nc1cccc(Cl)c1	4	2	3658	7	6
CCCCNC(=O)C1(C)CCN1C(=O)c1csnn1 (stereo not given)	·	0	2993	2	4
COc1cc(C=O)ccc1OCc1c(C)noc1C	2	-3	21666*	-4	-4
O=C(CN1CCCC1)N1c2ccccc2C=Cc2ccccc21	-1	0	4202	0	-2
COc1ccc(CN2CCN(c3ncccn3)CC2)c(OC)c1	0	-1	22491*	0	-3
CCCc1ccc(-c2cc(C(=O)NCCc3ccc(S(N)(=O)=O)cc3)c3ccccc3n2)cc1	4	4	22125*	0	4
O=C1N/C(=C/c2cccs2)C(=O)N1Cc1ccccc1F	1	0	2291	0	-3
CC(=O)NCCCc1nc2ccccc2n1Cc1ccccc1F	5	0	4306	-4	4
